Test results taken from PubChem BioAssay AID449 (The Scripps Research Institute Molecular Screening Center, 2006).
Among all 56,000 compounds or so, about 320 (0.57%) were called active.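 The calls were made as follows: active = activation above a cutoff set at the mean activation of all tested compounds plus 3 SD (cut at about 54% in these data); inactive = the rest, inconclusive results apart.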 Many of the other results were omitted from the sample, so actives are more common in it than they were.

Target: Sphingosine 1-phosphate receptor 1 (Homo sapiens) (UniProt P21453)
Sequence (P21453 whole entry, looked up): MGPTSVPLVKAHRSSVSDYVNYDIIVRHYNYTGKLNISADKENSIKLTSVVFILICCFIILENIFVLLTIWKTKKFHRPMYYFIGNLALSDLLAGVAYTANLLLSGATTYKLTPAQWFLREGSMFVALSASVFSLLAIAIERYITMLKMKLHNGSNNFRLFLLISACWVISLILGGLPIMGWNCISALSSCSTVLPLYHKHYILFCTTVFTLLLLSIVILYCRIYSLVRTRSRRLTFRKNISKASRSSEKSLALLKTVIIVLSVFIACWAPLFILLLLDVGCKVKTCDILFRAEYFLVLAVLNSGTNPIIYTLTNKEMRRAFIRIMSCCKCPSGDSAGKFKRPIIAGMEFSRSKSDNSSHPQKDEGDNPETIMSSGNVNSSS
Experiment: S1P1 agonists and agonism potentiators, primary screen, cell-based, primary and confirmation screens, CRE-bla reporter (AID 449);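 also: forskolin at 4 µM as EC80 and the EC20 agonist is SEW2871; 100% = SEW2871 at its EC100 plus forskolin at EC80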
Settings: S1P1 CRE-bla cells, forskolin, beta-lactamase FRET, potentiator mode, at 9.5 µM, stronger effect = higher value, 100% = saturating reference agonist, 0% = basal, S1P1 agonist co-added at EC20, 2 nM
[1] = measured here: confirmation screen, triplicate average

Row | Compound | activation | activation [1]
1 | CCC1(C)N(O)C(C)(C)C(c2ccc(OC)cc2)=[N+]1[O-] (configuration not stated) | -9.9% (inactive) | 
2 | COc1ccc(CCNC(=O)c2ccco2)cc1 | -9.8% (inactive) | 
3 | O=C1CCCN1CCCNc1ncnc2c1[nH]c1ccccc12 | 6.8% (inactive) | 
4 | CN1C(=O)CC(N2CCN(c3ccccn3)CC2)C1=O (configuration not stated) | -14.2% (inactive) | 
5 | Fc1ccc2nc(N3CCCCC3)sc2c1 | -23.5% (inactive) | 
6 | O=C(Nc1c(-c2ccccc2)nc2c(Br)cc(Br)cn12)c1ccco1 | 17.7% (inactive) | 
7 | CCOC(=O)N1CCN(C(=O)C2CCCN(c3ncnc4c3sc3cccc(F)c34)C2)CC1 (configuration not stated) | -8.7% (inactive) | 
8 | COC(=O)c1ccc2c(=O)n(CC3CCCO3)c(=S)[nH]c2c1 (configuration not stated) | -12.1% (inactive) | 
9 | COc1ccc(OC)c(CNC(=O)CCc2nc(-c3cccs3)no2)c1 | 9.5% (inactive) | 
10 | COc1ncnc2sc3c(c12)CCCC3 | -21.1% (inactive) | 
11 | COc1ccc2nc(N3CCCC(O)C3)c(C#N)cc2c1 (configuration not stated) | 16.4% (inactive) | 
12 | Cc1ccc(CCn2c3c(c4ccccc42)CN(C)CC3)cn1 | 6.4% (inactive) | 
13 | C=CCSc1nnc(Cn2c(=O)sc3ccccc32)n1C | -13.4% (inactive) | 
14 | O=C1c2ccccc2C(O)N1Cc1ccccc1Cl (configuration not stated) | 15.2% (inactive) | 
15 | Cc1ccc(C2CC(c3cccc(Br)c3)n3nc(N)nc3N2)cc1 (configuration not stated) | -10.7% (inactive) | 
16 | O=c1c(-c2ccc3c(c2)OCCO3)c(C(F)(F)F)oc2cc(O)cc(O)c12 | 84% (active) | 95.4%
17 | O=C(O)c1cccc2c1C(=O)N(C1CCCCC1)C2 | -25.1% (inactive) | 
18 | C=C(Br)CN1CCN(CC(=C)Br)CC1 | -15.8% (inactive) | 
19 | c1csc(-c2cn3c(n2)SCC3)c1 | -25.6% (inactive) | 
20 | COC(=O)c1c(-c2ccc(C)cc2)csc1N | 23% (inactive) | 
21 | Cc1cccn2c(=O)c3cc(C#N)c(=O)n(CCCN4CCOCC4)c3nc12 | -29% (inactive) | 
22 | COc1ccc(C)c2sc(=NC(=O)c3ccc(C#N)cc3)n(C)c12 | -12.3% (inactive) | 
23 | CCSC1(SCC)N=C(N)C2(C#N)C(c3ccccc3)NC(C)=CC12C#N (configuration not stated) | 2.3% (inactive) | 
24 | Cc1nc2ccc(S(=O)(=O)NC(C(=O)N3CCCCCC3)C(C)C)cc2s1 (configuration not stated) | -9.8% (inactive) | 

Row | Compound | activation | activation [1]
25 | COc1ccc(-n2nnc3c(=O)n(CC(=O)N4CCC(Cc5ccccc5)CC4)cnc32)cc1 | 18.2% (inactive) | 
26 | CC(C)OC(=O)c1sc2nc3c(cc2c1N)C(=O)CCC3 | -1.6% (inactive) | 
27 | Cc1cc(C)c(S(=O)(=O)NCCCN2CCOCC2)cc1Br | 3.7% (inactive) | 
28 | COC(=O)c1cc(C(=O)CSc2nc(C)cc(C)n2)ccc1O | -13.3% (inactive) | 
29 | CCCOC(=O)CC1C(=O)NCCN1Cc1ccc(F)cc1 (configuration not stated) | -20.1% (inactive) | 
30 | O=S(=O)(Nc1ccc2nc(-c3ccco3)[nH]c2c1)c1ccccc1 | 5.9% (inactive) | 
31 | CN(CCCC(=O)Nc1nccs1)S(=O)(=O)c1ccc(Cl)cc1 | 20.6% (inactive) | 
32 | c1nnc2c3c4c(sc3ncn12)CCC4 | -8.2% (inactive) | 
33 | COc1ccc(S(=O)(=O)N2CCN(C(=O)c3cccs3)CC2)cc1OC | 15.9% (inactive) | 
34 | CCOc1ccc2[nH]c(=O)c(CN(CCCO)C(C)=O)cc2c1 | 2.1% (inactive) | 
35 | Cn1c(=NC(=O)C2CC2)sc2cc(F)cc(F)c21 | 0.7% (inactive) | 
36 | COc1ccc(OCC(=O)OCC(=O)Nc2ccc(S(=O)(=O)N3CCCCC3)cc2)cc1 | -8.9% (inactive) | 
37 | CC1CCCN(Cc2nc3c(c(=O)n(C)c(=O)n3C)n2Cc2cccc3ccccc23)C1 (configuration not stated) | 10.7% (inactive) | 
38 | O=C(OCCO)c1cc(Cl)c(C(=O)OCCO)cc1Cl | -15.8% (inactive) | 
39 | Cc1ccccc1Cn1c(=O)[nH]c2ccccc21 | 1% (inactive) | 
40 | COCCn1nnnc1C(c1ccccc1Cl)N1CCN(c2ccccc2OC)CC1 (configuration not stated) | -15.5% (inactive) | 
41 | COc1ccc(OC)c(C(=O)CSc2nnc(-c3cccs3)o2)c1 | -31.3% (inactive) | 
42 | O=P(c1cccs1)(c1cccs1)c1cccs1 | -23.6% (inactive) | 
43 | Nc1nnc(C2CCCC2)s1 | -4.9% (inactive) | 
44 | Cc1cc(NC(=O)CN2CCCCC2C)nc2c1c(=O)oc1ccccc12 (configuration not stated) | -16.9% (inactive) | 
45 | CN(C)/C=C/c1c(C#N)c(=O)ncn1Cc1ccccc1 | -5.6% (inactive) | 
46 | Cc1cccc(NC(=O)COc2ccccc2C)n1 | 15.3% (inactive) | 
47 | Cc1cccc(-c2noc(-c3ccc(F)cc3)n2)c1 | 1% (inactive) | 
48 | CCOC(=O)CSC1=C(C#N)C(c2sccc2C)CC(=O)N1 (configuration not stated) | -11.6% (inactive) | 

Row | Compound | activation | activation [1]
49 | Cc1cc(OCCN2CCCC2)ccc1C(C)C | -14.6% (inactive) | 
50 | Cn1c(SCC(=O)N2CCOCC2)nnc1-c1ccc(NC(=O)c2ccccc2F)cc1 | 2.6% (inactive) | 
51 | COc1ccc(C(=O)Nc2cccnc2)cc1C(=O)Nc1cccnc1 | 5.6% (inactive) | 
52 | CCCN1CCN(C(=O)Cn2ncc3ccccc32)CC1 | -19.3% (inactive) | 
53 | CCOCC(=O)NCc1ccc2c(c1)cc(C)n2C | -18% (inactive) | 
54 | O=C(Nc1ccccc1C(F)(F)F)c1cc(-c2ccc(O)cc2)on1 | 89% (active) | 96.3%
55 | CC1CN(Cc2nc3c(c(=O)n(C)c(=O)n3C)n2Cc2cccc(Cl)c2)CC(C)O1 (configuration not stated) | -22.8% (inactive) | 
56 | CCOC(=O)C1CCN(c2ncnc3c2oc2ccc(Br)cc23)CC1 | 3.6% (inactive) | 
57 | CCc1cc(=O)oc2cc(OCC(=O)N3CCCc4ccccc43)ccc12 | -15.5% (inactive) | 
58 | O=c1oc2c(CN3CCCCC3)c(O)ccc2c2c1CCCCC2 | -2.6% (inactive) | 
59 | Cc1nnc(SCC(N)=O)n1CC1CCCO1 (configuration not stated) | -8.7% (inactive) | 
60 | CCNC(=O)N1CCNC(=O)C1CC(=O)Nc1ccc(C(=O)OCC)cc1 (configuration not stated) | -11.5% (inactive) | 
61 | COC(=O)Cc1c(C)c2ccc(OCC(=O)NCc3ccc4c(c3)OCO4)cc2oc1=O | -1.6% (inactive) | 
62 | Cc1cc(N2CCN(Cc3ccc4c(c3)OCO4)CC2)n2ncnc2n1 | 3.4% (inactive) | 
63 | CCN(CC)S(=O)(=O)c1ccc2nc(CSc3nnnn3-c3ccc(O)cc3)[nH]c2c1 | -21.4% (inactive) | 
64 | CC1CSc2nnc(CCc3ccccc3)n21 (configuration not stated) | -14.3% (inactive) | 
65 | Cc1csc(NC(=O)C2CCCN2C(=O)OCC(C)C)n1 (configuration not stated) | 6.7% (inactive) | 
66 | Cc1ccc(C(c2sc3nc(C)nn3c2O)N2CCN(c3ccccc3)CC2)cc1 (configuration not stated) | -6.2% (inactive) | 
67 | CCn1c(SCCC(C)C)nnc1-c1c[nH]c2ccccc12 | 33% (inactive) | 
68 | Cc1nc2c(c(=O)n1Cc1ccco1)c1nc3ccccc3nc1n2Cc1ccccc1 | 2.5% (inactive) | 
69 | COc1ccccc1-n1nnnc1S(=O)(=O)Cc1ccc(Cl)cc1 | 89.3% (active) | 76%
70 | CCSC(C)CC1C/C(=N/O)c2c(C)noc2C1 (configuration not stated) | -5.8% (inactive) | 
71 | CC(C)(C)Nc1c(N)c(=O)oc2ccccc12 | 9.1% (inactive) | 
72 | O=S(=O)(NCc1ccccn1)c1ccc(F)cc1 | -21.3% (inactive) | 

Row | Compound | activation | activation [1]
73 | Cc1ccc(-c2nn(-c3ccccc3)cc2CN(Cc2ccccc2)C(=O)CCC(=O)O)o1 | -15.4% (inactive) | 
74 | CCN1CCN(Cc2c(O)ccc3c(=O)c(-c4ccc(OC)c(OC)c4)c(C(F)(F)F)oc23)CC1 | -27.2% (inactive) | 
75 | COc1cc(-c2nc(-c3ccncc3)no2)cc(OC)c1OC | -7% (inactive) | 
76 | Cn1c2c(c(=O)n(C)c1=O)CN(Cc1ccco1)CN2 | -5.4% (inactive) | 
77 | Cc1nc(C)c(C(=O)Nc2cccc(C)c2C)o1 | -15.9% (inactive) | 
78 | N#Cc1c2c(c(-c3ccccc3)[nH]c1=O)CCCC2 | -28.7% (inactive) | 
79 | C#CCN1CC(C)/C(=N/O)CC1C (configuration not stated) | -13.4% (inactive) | 
80 | COc1ccc(C2C(C#N)=C(N)Oc3cc(N)ccc32)cc1OC (configuration not stated) | -18% (inactive) | 
81 | COc1cc(OC)cc(C(=O)Nc2ncc3c(n2)CC(C)(C)CC3=O)c1 | -4.2% (inactive) | 
82 | Cc1c(C(=O)NCC2CCCO2)sc2nc(-c3ccccc3)cn12 (configuration not stated) | -17.8% (inactive) | 
83 | COc1ccc(C2/C(=C(/O)c3ccc(OC(C)C)cc3)C(=O)C(=O)N2CCCN2CCOCC2)cc1 (configuration not stated) | 10.9% (inactive) | 
84 | CC[C@H]1CN2CCc3cc(OC)c(OC)cc3[C@@H]2C[C@@H]1C[C@H]1NCCc2cc(OC)c(OC)cc21 | 131% (active) | 101%
85 | COc1cc(-c2noc(C3CCCN(S(=O)(=O)c4cccc(Cl)c4)C3)n2)cc(OC)c1OC (configuration not stated) | 91.7% (active) | 85.9%
86 | Cc1ccc2c(c1)c1ncn(CCC3=CCCCC3)c(=O)c1n2C | -12.4% (inactive) | 
87 | CC(=O)Nc1ccc(S(=O)(=O)N2CCN(C3CCCCCCC3)CC2)cc1 | -11.9% (inactive) | 
88 | N/C(=N\c1nc2ccccc2o1)NC(=O)C(Cc1ccccc1)N1C(=O)c2ccccc2C1=O (configuration not stated) | -12% (inactive) | 
89 | CC(=O)N1CCN(c2cccc(C)c2C)CC1 | -9.6% (inactive) | 
90 | FC(F)(F)c1cc(-c2ccco2)nc(N2CCOCC2)n1 | -22.2% (inactive) | 
91 | Cc1ccc(-c2nc(CS(=O)CC(=O)N3CCN(c4ncccn4)CC3)c(C)o2)cc1 (configuration not stated) | -2.4% (inactive) | 
92 | CCN1CCCC1CNc1ncnc2c1[nH]c1ccc(F)cc12 (configuration not stated) | 4.2% (inactive) | 
93 | CC1Cc2ccccc2N1C(=O)CSc1nnc(-c2ccc(S(=O)(=O)N3CCCCC3)cc2)o1 (configuration not stated) | -18.5% (inactive) | 
94 | CCCCCCn1c(SCC(=O)c2ccccc2)nc2c1c(=O)[nH]c(=O)n2C | -26.5% (inactive) | 
95 | Cc1ccsc1C(=O)OCC(=O)c1cc(C)n(CC2CCCO2)c1C (configuration not stated) | 57% (active) | 84.7%
96 | COc1ccccc1NC1=NC2(CCCC2)N=C(N)N1 | 5.5% (inactive) | 
